Measured values published in PubChem BioAssay AID1159580 (chemical genetic matrix, 2015).
Hit rate of the full screen: of about 5,500 compounds, about 2,000 (36%) were called active. Roughly 18% stayed inconclusive and do not appear here. This is one part of the list. A number with no mark means an inactive call. No stated cut-off is given here; in the data, active means normalized growth mostly below about 0.91 (no sharp cut-off); inconclusive means no clear call, values can overlap the other calls; inactive means mostly above about 0.92.

Experiment: chemical genetic growth profiling, strain panel (AID 1159580);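 further: tested at 20 µM; growth read once vehicle control cultures reached saturation at 30 °C; 1 = growth at the plate median or of vehicle wells; lower values mean less growth of the strain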
Settings: S. cerevisiae deletion strains, growth OD

## CCCN1CCC[C@@H]2Cc3[nH]ncc3C[C@H]21
Locus YAL013W, strain DEP1, active compounds read low
  normalized growth: 0.989
Locus YAL040C, strain CLN3, active compounds read low
  normalized growth: 1.02
Locus YCL061C, strain MRC1 (second series), active compounds read low
  normalized growth: 1
Locus YDR363W, strain ESC2, active compounds read low
  normalized growth: 1.01
Locus YER002W, strain NOP16, active compounds read low
  normalized growth: 1.01
Locus YMR263W, strain SAP30, active compounds read low
  normalized growth: 0.994
Locus YMR307W, strain GAS1, active compounds read low
  normalized growth: 0.985
Locus YNL128W, strain TEP1, active compounds read low
  normalized growth: 1.02
Locus YNL175C, strain NOP13, active compounds read low
  normalized growth: 1
Locus YNL197C, strain WHI3, active compounds read low
  normalized growth: 1.02
Locus YNL224C, strain SQS1, active compounds read low
  normalized growth: 1.01
Locus YNL322C, strain KRE1, active compounds read low
  normalized growth: 1.01
Locus YOR083W, strain WHI5 (second series), active compounds read low
  normalized growth: 1.02

## O=C(Oc1ccc2ccccc2c1C1SCCS1)c1ccc([N+](=O)[O-])o1
Locus YAR019C, strain CDC15, active compounds read low
  normalized growth: 0.952
Locus YBL105C, strain PKC1, active compounds read low
  normalized growth: 0.958
Locus YBR135W, strain CKS1, active compounds read low
  normalized growth: 0.966
Locus YBR136W, strain MEC1, active compounds read low
  normalized growth: 0.957
Locus YBR160W, strain CDC28, active compounds read low
  normalized growth: 0.947
Locus YDL017W, strain CDC7, active compounds read low
  normalized growth: 0.958
Locus YDL028C, strain MPS1, active compounds read low
  normalized growth: 0.942
Locus YDL101C, strain DUN1, active compounds read low
  normalized growth: 0.943
Locus YDL108W, strain KIN28, active compounds read low
  normalized growth: 0.955
Locus YDL132W, strain cdc53, active compounds read low
  normalized growth: 0.973
Locus YDL214C, strain PRR2, active compounds read low
  normalized growth: 0.912
Locus YDR052C, strain DBF4, active compounds read low
  normalized growth: 0.973
Locus YDR054C, strain cdc34, active compounds read low
  normalized growth: 0.97
Locus YDR226W, strain ADK1, active compounds read low
  normalized growth: 0.933
Locus YDR477W, strain SNF1, active compounds read low
  normalized growth: 0.901
Locus YER123W, strain YCK3, active compounds read low
  normalized growth: 0.907
Locus YER133W, strain GLC7, active compounds read low
  normalized growth: 0.953
Locus YFL009W, strain cdc4, active compounds read low
  normalized growth: 0.964
Locus YFL029C, strain CAK1, active compounds read low
  normalized growth: 0.948
Locus YFR003C, strain YPI1, active compounds read low
  normalized growth: 0.957
Locus YFR019W, strain FAB1, active compounds read low
  normalized growth: 0.923
Locus YFR028C, strain CDC14, active compounds read low
  normalized growth: 0.946
Locus YGR040W, strain KSS1, active compounds read low
  normalized growth: 0.919
Locus YGR052W, strain FMP48, active compounds read low
  normalized growth: 0.966
Locus YGR092W, strain DBF2, active compounds read low
  normalized growth: 0.86
Locus YHR030C, strain SLT2, active compounds read low
  normalized growth: 0.698 (active)
Locus YHR079C, strain IRE1, active compounds read low
  normalized growth: 0.89
Locus YHR082C, strain KSP1, active compounds read low
  normalized growth: 0.936
Locus YHR205W, strain SCH9, active compounds read low
  normalized growth: 0.768
Locus YIL147C, strain SLN1, active compounds read low
  normalized growth: 0.93
Locus YJL095W, strain BCK1, active compounds read low
  normalized growth: 0.855
Locus YJL128C, strain PBS2, active compounds read low
  normalized growth: 0.842
Locus YJL157C, strain FAR1, active compounds read low
  normalized growth: 0.92
Locus YJR016C, strain ILV3, active compounds read low
  normalized growth: 0.958
Locus YJR066W, strain TOR1 (second series), active compounds read low
  normalized growth: 0.919
Locus YJR066W, strain TOR1, active compounds read low
  normalized growth: 0.879
Locus YKL048C, strain ELM1, active compounds read low
  normalized growth: 0.925
Locus YKL067W, strain YNK1, active compounds read low
  normalized growth: 0.909
Locus YKL101W, strain HSL1, active compounds read low
  normalized growth: 0.894
Locus YKL193C, strain SDS22, active compounds read low
  normalized growth: 0.952
Locus YKL203C, strain TOR2, active compounds read low
  normalized growth: 1.02
Locus YLR113W, strain HOG1, active compounds read low
  normalized growth: 0.702 (active)
Locus YLR133W, strain CKI1, active compounds read low
  normalized growth: 0.919
Locus YLR403W, strain SFP1, active compounds read low
  normalized growth: 0.919
Locus YML070W, strain DAK1, active compounds read low
  normalized growth: 0.907
Locus YMR001C, strain CDC5, active compounds read low
  normalized growth: 0.94
Locus YMR205C, strain PFK2 (second series), active compounds read low
  normalized growth: 0.938
Locus YMR277W, strain FCP1, active compounds read low
  normalized growth: 0.937
Locus YNL006W, strain LST8, active compounds read low
  normalized growth: 0.955
Locus YNL020C, strain ARK1, active compounds read low
  normalized growth: 0.917
Locus YNL161W, strain CBK1, active compounds read low
  normalized growth: 0.957
Locus YNL183C, strain NPR1, active compounds read low
  normalized growth: 0.951
Locus YNL207W, strain RIO2, active compounds read low
  normalized growth: 0.963
Locus YNL222W, strain SSU72, active compounds read low
  normalized growth: 0.939
Locus YNL307C, strain MCK1 (second series), active compounds read low
  normalized growth: 0.901
Locus YOL078W, strain AVO1, active compounds read low
  normalized growth: 0.962
Locus YOL136C, strain PFK27, active compounds read low
  normalized growth: 0.886
Locus YOR061W, strain CKA2, active compounds read low
  normalized growth: 0.921
Locus YOR119C, strain RIO1, active compounds read low
  normalized growth: 0.973
Locus YOR231W, strain MKK1, active compounds read low
  normalized growth: 0.878
Locus YOR329C, strain SCD5, active compounds read low
  normalized growth: 0.957
Locus YPL031C, strain PHO85, active compounds read low
  normalized growth: 0.917
Locus YPL153C, strain RAD53, active compounds read low
  normalized growth: 0.909
Locus YPL204W, strain HRR25, active compounds read low
  normalized growth: 0.906
Locus YPL209C, strain IPL1, active compounds read low
  normalized growth: 0.964
Locus YPL256C, strain CLN2, active compounds read low
  normalized growth: 0.807 (active)
Locus YPR025C, strain CCL1, active compounds read low
  normalized growth: 0.961
Locus YPR106W, strain ISR1, active compounds read low
  normalized growth: 0.939
Locus YPR111W, strain DBF20, active compounds read low
  normalized growth: 0.913
Strain NNK1, active compounds read low
  normalized growth: 0.941
Strain TSCII, active compounds read low
  normalized growth: 0.954
